The text below walks through data of PubChem BioAssay AID1625 (Sanford-Burnham Center for Chemical Genomics, 2009).

The campaign covered roughly 190,000 compounds. About 570 (0.3%) were called active.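 How the source made its calls: active means z-score above 3 at 5 µM with at least 500 cells counted in the well; inconclusive means wells under 500 cells, flagged as cytotoxic or low count; inactive means the rest.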 For the sample, actives were picked, then their nearest neighbours and some compounds at random.

The experiment is described as follows: insulin promoter activators in MIN6 cells, imaging, high-content screening, mouse beta cells (AID 1625).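 On cell count: total cells summed across four imaged fields per well.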 Particulars: MIN6 insulin promoter-GFP reporter, at 5 µM; cell count: measured here: cytotoxicity, nuclei count; z-score: stronger effect = higher value.
Take `O=C(COC(=O)C1CCCCC1)Nc1ccc([N+](=O)[O-])cc1`: the cell count is 1220 cells and the z-score was -0.06 (inactive).
Consider `CC(=O)N1N=C(c2ccncc2)OC1(Cc1ccccc1)Cc1ccccc1`, for which the cell count was determined as 1090 cells and the z-score is 0.04 (inactive).
Consider `Cc1ccc(OCC(=O)Nc2nnc(-c3ccco3)s2)cc1`, for which the cell count was determined as 1050 cells and the z-score was -0.23 (inactive).
In the case of `COc1ccc(C2C(C(=O)Nc3ccccc3OC)=C(C)Nc3nnnn32)c(OC)c1` (centres undefined), the cell count stood at 1590 cells and the z-score is 0.06 (inactive).
On the same counts, the results for `O=C1CCCCC1C(=O)c1ccccc1` (centres undefined) are 991 cells and -0.12 (inactive).
For the compound `CC1=NNC(=O)C1CC(=O)N/N=C/c1ccncc1` (centres undefined), the cell count turned out to be 1010 cells and the z-score is 1.19 (inactive).
In the same order, the values of `O=C(Nc1ccc2c(c1)OCCO2)C1CCCN(c2ncccn2)C1` (centres undefined) are 1560 cells and -0.18 (inactive).
On the same counts, the results for `Cc1cccc2cc3c(N)c(C(=O)N4CCCc5ccccc54)sc3nc12` are 725 cells and 6.25 (active).
On the same counts, the results for `O=C1N(c2ccccc2)C(=Nc2ccccc2)SC12CC2` are 1070 cells and -0.2 (inactive).
For `O=c1c(-c2ccc(Cl)cc2)[n+]([O-])c2ccccc2n1OCc1nc2ccccc2[nH]1`, the cell count came to 1200 cells and the z-score is -1.15 (inactive).
On the same counts, the results for `Cc1ccnc(NC(=O)CCCOc2ccccc2)c1` are 1410 cells and -0.12 (inactive).
For the compound `NS(=O)(=O)c1ccc(NC(=O)COC(=O)c2cc3ccccc3oc2=O)cc1`, the cell count amounted to 1430 cells and the z-score is 0.45 (inactive).
On the same counts, the results for `O=S(=O)(NCCc1csc(-c2ccccc2)n1)c1cccnc1` are 1020 cells and 0.1 (inactive).
In the same order, the values of `Cc1ccccc1NC(=S)NNC(=O)c1cccc(Br)c1` are 1120 cells and 0.03 (inactive).
On the same counts, the results for `CN(CC(=O)Nc1ccc(F)cc1)CC(=O)Nc1ccc(Cl)c(S(=O)(=O)N2CCOCC2)c1` are 1070 cells and -0.46 (inactive).
Regarding `Cc1[nH]n(-c2ccc([N+](=O)[O-])cc2)c(=O)c1C=NCCN1CCN(C(=O)c2ccccc2F)CC1`, the cell count came to 1450 cells and the z-score was 4.48 (active).
`CCOc1c2ccc(C(=O)NCc3ccc4c(c3)OCO4)cc2nn1C`: the cell count was 1870 cells and the z-score was 0.4 (inactive).
In the same order, the values of `O=c1c([N+](=O)[O-])cccn1Cc1ccc(F)cc1Cl` are 1280 cells and 3.36 (active).
On the same counts, the results for `CSc1nc(-c2ccco2)nn1C(=O)c1ccccc1Cl` are 983 cells and -0.05 (inactive).
For `Cc1ccc(-n2c(Cc3cccs3)nnc2SCC(=O)OC(C)C)cc1`, the cell count came to 993 cells and the z-score was 3.05 (active).
On the same counts, the results for `CN1CCN(CCNC(=O)Nc2ccc([N+](=O)[O-])cc2)CC1` are 1230 cells and 0.23 (inactive).
On the same counts, the results for `CC(=O)Nc1ccc(CC#N)cc1` are 1210 cells and -0.63 (inactive).
In the same order, the values of `O=C(Nc1ccccc1)O/N=C1/CCCc2occc21` are 985 cells and -0.24 (inactive).
Regarding `O=C(O)C(c1ccccc1)C1(O)CCCCC1` (centres undefined), the cell count amounted to 1390 cells and the z-score is 0.43 (inactive).
In the same order, the values of `S=C(NCCc1ccccc1)N1CCn2cccc2C1c1ccncc1` (centres undefined) are 1320 cells and 0.43 (inactive).
With `CC(C)CCN1CCN(C/C=C/c2ccco2)CC1CCO` (centres undefined), the cell count amounted to 1410 cells and the z-score is 1.56 (inactive).
As for `O=C1CCCC(O)=C1C=NCCc1ccccc1`, the cell count was 1000 cells and the z-score is 3.02 (active).
On the same counts, the results for `Cc1nn(CC2CC2)c(=O)n1N(C)c1ncc(C(F)(F)F)cc1Cl` are 1660 cells and -0.16 (inactive).
In the same order, the values of `COc1c(C=O)c(CCN(C)C(=O)c2ccc(F)cc2)cc2c1OCO2` are 1010 cells and 0.62 (inactive).
On the same counts, the results for `O=C(Nc1ccc(Cl)cc1)/C(=C1\CCCN1)[N+](=O)[O-]` are 1400 cells and 0.56 (inactive).
For `O=C(CSc1nc2ccccc2s1)Nc1ccc(C(=O)O)cc1`, the cell count was determined as 1290 cells and the z-score was 0.75 (inactive).
In the same order, the values of `c1ccc2[nH]c(NCCN3CCOCC3)nc2c1` are 1180 cells and 0.66 (inactive).
In the same order, the values of `N#C/C(=C\N1CCOCC1)S(=O)(=O)c1ccc(Cl)cc1` are 930 cells and -0.15 (inactive).
On the same counts, the results for `c1ccc(Nc2nc(N3CCOCC3)c3ccccc3n2)cc1` are 637 cells and -1.26 (inactive).
On to `O=C(CNC(=O)c1ccco1)OCC(=O)c1ccccc1`, for which the cell count came out at 1220 cells and the z-score was 4.35 (active).
In the same order, the values of `COCc1cc(=O)oc2cc(NS(=O)(=O)c3ccc(C)cc3)ccc12` are 1024 cells and 0.12 (inactive).
In the case of `CS(=O)(=O)c1ccc2nnn(OCC(=O)Nc3cccc(C#N)c3)c2c1`, the cell count is 1340 cells and the z-score is -0.14 (inactive).
As for `CC(C)c1nc(SCC(=O)NC(=O)NC(C)(C)C)n[nH]1`, the cell count was determined as 976 cells and the z-score is -0.03 (inactive).
In the same order, the values of `CN(c1ccccc1)c1ccc(/C=c2\s/c(=C(/C#N)C(=O)C(C)(C)C)n(Cc3ccco3)c2=O)cc1` are 1460 cells and 12.8 (active).
On the same counts, the results for `CC(C)OCCCNC(=O)C1CC(=O)N(C2CCCCCCC2)C1` (centres undefined) are 1560 cells and -0.3 (inactive).
As for `Cc1ccc(SC(C)C(=O)NCc2ccc(F)cc2)cc1` (centres undefined), the cell count amounted to 1600 cells and the z-score is 0.03 (inactive).
On the same counts, the results for `Cc1ccc(NC(=S)N2CCCC(c3ccccc3)=N2)cc1` are 1540 cells and -0.41 (inactive).
In the same order, the values of `Cc1cc(C)c(NC(=O)CN2C(=O)NC(Cc3ccccc3)C2=O)c(C)c1` (centres undefined) are 1480 cells and 0.2 (inactive).
On the same counts, the results for `COC(=O)c1sccc1NC(=O)c1cc(OC)c(OC)c(OC)c1` are 1440 cells and 3.71 (active).
Take `CCOc1cccc(/C=C/c2ccc3ccccc3n2)c1OC(C)=O`: the cell count was 1230 cells and the z-score is -0.46 (inactive).
For the compound `CCOC(=O)c1ccc(S(=O)(=O)N(CCO)Cc2cc3cc(OC)c(OC)cc3[nH]c2=O)cc1`, the cell count worked out at 1080 cells and the z-score was -0.14 (inactive).
On the same counts, the results for `CC(C)(C)c1cc(C(=O)NCc2cccnc2)ccn1` are 1480 cells and 4.34 (active).
`CC(=O)Nc1ccc(NC(=O)COc2ccc(S(=O)(=O)NC(C)c3ccccc3)cc2)cc1` (centres undefined): the cell count stood at 1520 cells and the z-score was -0.4 (inactive).
In the same order, the values of `Cc1cc(C)nc(N2CCC(C(=O)Nc3ccc4c(c3)OCCO4)CC2)n1` are 1130 cells and 3.37 (active).
On the same counts, the results for `Cc1cc2c(c(=O)n1Cc1ccco1)C(c1ccccc1)C(C#N)=C(N)O2` (centres undefined) are 961 cells and -0.43 (inactive).
On the same counts, the results for `Cc1ccc(C(=O)N/C(=C\c2ccco2)C(=O)N2CCSCC2)cc1C` are 1360 cells and -0.32 (inactive).
`Cc1nc2ccccc2nc1N/N=C/c1ccc(O)cc1O`: the cell count turned out to be 1210 cells and the z-score is -3.3 (inactive).
Consider `CCN(CC(=O)Nc1cccc(S(N)(=O)=O)c1)Cc1nc2ccccc2c(=O)[nH]1`, for which the cell count amounted to 1090 cells and the z-score was 0.21 (inactive).
`CC(C)CNC(=O)C(=O)NCc1ccccc1`: the cell count was found to be 1620 cells and the z-score was -0.28 (inactive).
On the same counts, the results for `Cc1nn(-c2ccccc2)c(C)c1NC(=O)CCl` are 1030 cells and 3.88 (active).
On the same counts, the results for `Cc1oc(C(N)=O)cc1COc1ccc(C(N)=O)cc1` are 1120 cells and -0.28 (inactive).
In the same order, the values of `Cc1c(C(=O)N2CCCc3ccccc32)sc2nc(-c3ccccc3)cn12` are 661 cells and 1.22 (inactive).
Regarding `O=C(Cc1cccc2ccccc12)NCCC1=CCCCC1`, the cell count is 1280 cells and the z-score is -0.27 (inactive).
Turning to `Cc1nn(-c2ccccc2)c(Cl)c1C(=O)Nc1ccccc1`, the cell count is 1480 cells and the z-score was -0.05 (inactive).
For `O=C(COC(=O)C12CC3CC(CC(O)(C3)C1)C2)NC12CC3CC(CC(C3)C1)C2`, the cell count was determined as 1360 cells and the z-score is -1.25 (inactive).
As to `Cc1ccc(C(=O)N/C(=C/c2cccs2)C(=O)N2CCCCC2)cc1`, the cell count worked out at 1270 cells and the z-score was 0.22 (inactive).
On the same counts, the results for `O=C(NN1C(=O)C2C(C1=O)C1C=CC2C12CC2)c1ccccc1Cl` (centres undefined) are 1130 cells and -0.03 (inactive).
In the same order, the values of `O=[N+]([O-])c1ccccc1NCc1ccccc1Cl` are 1120 cells and 0.76 (inactive).
In the same order, the values of `[O-][N+]12CCCCC1CCCC2CO` (centres undefined) are 977 cells and 0.05 (inactive).
For `Fc1ccc(/C=N/Nc2nc(-c3cccnc3)nc3ccccc23)cc1`, the cell count is 1030 cells and the z-score was -0.09 (inactive).
Regarding `CCn1c2ccccc2c2cc(NC(=O)Nc3ccc([N+](=O)[O-])cc3C)ccc21`, the cell count came to 1070 cells and the z-score is -0.69 (inactive).
In the same order, the values of `COC(=O)c1cc(C)sc1NC(=O)CC1Nc2ccccc2NC1=O` (centres undefined) are 1110 cells and 2.17 (inactive).
In the same order, the values of `O=C(NCCc1csc(-c2ccccc2)n1)c1ccccc1F` are 879 cells and 4.15 (active).
For the compound `CCOc1ccc(C2C(C(=O)O)c3ccccc3C(=O)N2CCN2CCOCC2)cc1` (centres undefined), the cell count was found to be 1350 cells and the z-score is 4.94 (active).
In the same order, the values of `Cc1nc2c(c(=O)n1Cc1ccco1)c1nc3ccccc3nc1n2Cc1ccccc1` are 1260 cells and -1.6 (inactive).
In the same order, the values of `C/C(=N\Nc1cccc(C(=O)O)c1)c1ccc2c(c1)Nc1ccccc1S2` are 1020 cells and -0.12 (inactive).
In the same order, the values of `N#CCCCn1c(O)c(N=NC(=O)C(O)c2ccccc2)c2ccccc21` (centres undefined) are 1150 cells and 0.15 (inactive).
On to `O=C(NNC(=S)NC(=O)c1cn(-c2ccccc2)nc1-c1ccccc1)c1ccncc1`, for which the cell count turned out to be 1140 cells and the z-score was -0.61 (inactive).
Consider `COc1ccccc1N1CCN(C(=O)CSc2ncnc3c2cnn3-c2ccc(C)c(C)c2)CC1`, for which the cell count was found to be 959 cells and the z-score is -0.23 (inactive).
In the same order, the values of `Nc1nnc(SCn2nnc3ccccc3c2=O)s1` are 1620 cells and 0.07 (inactive).
In the same order, the values of `CC(C)NC(=O)/C(C#N)=C\c1ccc(N(C)C)c(Br)c1` are 1460 cells and 0.33 (inactive).
In the same order, the values of `C=CCNC(=S)N1CCN(CCN=Cc2c(C)[nH]n(-c3ccc([N+](=O)[O-])cc3)c2=O)CC1` are 1470 cells and 1.08 (inactive).
On to `CC1(C)CC(=O)C(C=NCCC2=CCCCC2)=C(O)C1`, for which the cell count came to 1030 cells and the z-score was 0.42 (inactive).
In the same order, the values of `Cc1cccc(C(=O)Nc2ccccc2C(=O)NCc2cccnc2)c1` are 1550 cells and 0.35 (inactive).
In the same order, the values of `COc1ccccc1Nc1nc(N)nc(CSC(=S)N2CCOCC2)n1` are 1080 cells and -0.34 (inactive).
On the same counts, the results for `Cc1cc(C)cc(NC(=O)C2CCN(c3nc(C)cc(C)n3)CC2)c1` are 1460 cells and -0.69 (inactive).
`O=C(Cn1c(N2CCN(C/C=C/c3ccccc3)CC2)nc2ccccc21)c1ccccc1`: the cell count came to 1150 cells and the z-score is -0.35 (inactive).
For `CNC(=S)NNC(=O)c1cccn(Cc2ccccc2)c1=O`, the cell count stood at 1390 cells and the z-score is -0.17 (inactive).
On the same counts, the results for `O=C(COC(=O)/C=C/c1ccc2c(c1)OCO2)NC1CCS(=O)(=O)C1` (centres undefined) are 933 cells and -0.06 (inactive).
In the same order, the values of `CN1CCN(C(c2cc3cc4c(cc3[nH]c2=O)OCCO4)c2nnnn2C2CCCC2)CC1` (centres undefined) are 1180 cells and -0.16 (inactive).
Consider `CCc1cc(C(=O)OC)c(NC(=O)CC2Sc3ccc(C(F)(F)F)cc3NC2=O)s1` (centres undefined), for which the cell count came out at 1330 cells and the z-score is 3.33 (active).
In the case of `CCOC(=O)CSc1nc2c(sc(=S)n2CCc2ccccc2)c(=O)n1Cc1ccco1`, the cell count is 1440 cells and the z-score is -0.59 (inactive).
